Source: PubChem BioAssay (NCATS)
Records with an inconclusive call do not appear. Calls of active or inactive are those of the source. Unless noted, the call rests on the fitted dose curve; in most records, active means well fitted curve in the direction sought with a large enough effect; inconclusive means small, poorly fitted or top-dose-only effect, or another doubt; inactive means no such curve, though single readings can be large; an effect the other way counts as inactive or inconclusive.

Assays:
[1] = MultiTox-Fluor Cytotoxicity Assay - LYMP1-003 - Live Cells (AID 962);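 further: cells exposed to compound for 16 hours at 37 °C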
Procedure, shortened: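 Readout: live-cell fluorescence (Ex/Em=405/510) from GF-AFC cleavage after 60 min MultiTox-Fluor reagent at room temperature. Lymphoblastoid LYMP1-003 cells, 16 hr compound treatment, 37 C. Concentration-response fitted to standard Hill equation for AC50.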

[2] = Cell Viability - LYMP1-003 - Assay at 24 hr (AID 963)
Procedure, shortened: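 CellTiter-Glo luminescence (intracellular ATP) read after 24 hr, 37 C compound exposure of 2500 LYMP1-003 human lymphoblastoid cells/well in complete medium; qHTS concentration series; AC50 via standard Hill equation.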

[3] = Cell Viability - LYMP1-003 - Assay at 40 hr (AID 964); further: nearly all actives have a fitted effect of over 60% in size
Procedure, shortened: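 LYMP1-003 lymphoblastoid cells, 2500/well; 5 hr preincubation, 40 hr compound exposure, 37 C; CellTiter-Glo 30 min RT; luminescence; Hill-fit AC50. Positive control tetraoctylammonium bromide.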

[4] = Cell Viability - LYMP2-005 (AID 967)
Procedure, shortened: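 Human lymphoblastoid LYMP2-005 cells, 2,500 per well in complete medium, rested 5 h at 37C then compound-treated 24 h at 37C. Intracellular ATP read by CellTiter-Glo luminescence after 30 min at room temperature; AC50 from Hill-equation fits of concentration-response data.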

[5] = Cell Viability - LYMP1-002 - Assay at 24 hr (AID 993)
Procedure, shortened: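 CellTiter-Glo luminescence (intracellular ATP) after 24 h compound exposure, 37 C, in LYMP1-002 human lymphoblastoid cells; decreased ATP taken as cytotoxicity. AC50 from standard Hill fit of concentration-response curves.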

[6] = Cell Viability - LYMP1-002 - Assay at 40 hr (AID 994); further: nearly all actives have a fitted effect of over 60% in size
Procedure, shortened: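 qHTS cytotoxicity; 2500 cells/well, 5 hr 37 C settle, compound 40 hr 37 C. CellTiter-Glo, 30 min RT, luminescence (ATP). Concentration-response, Hill fit → AC50. Pos. ctrl tetraoctylammonium bromide.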

[7] = Cell Viability - LYMP1-002 - Assay at 16 hr (AID 948)
Procedure, shortened: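 LYMP1-002 human lymphoblastoid cells, 2500/well, were treated with compounds for 16 hr at 37 C in complete medium. Viability was read as intracellular ATP by CellTiter-Glo luminescence, and AC50 was derived from a Hill fit to concentration-response data.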

[8] = Cell Viability - LYMP2-004 (AID 966); further: nearly all actives have a fitted effect of over 65% in size
Procedure, shortened: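 Luminescent ATP read-out (CellTiter-Glo, 30 min RT) after 24 hr compound exposure at 37 C; 2500 lymphoblastoid cells/well, complete medium. Decrease in ATP = cytotoxicity; AC50 from standard Hill model.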

[9] = Cell Viability - LYMP2-009 (AID 968); further: nearly all actives have a fitted effect of over 55% in size
[10] = Cell Viability - LYMP2-002 (AID 977)
Procedure, shortened: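 Human lymphoblastoid cells (2500/well) in complete medium were preincubated 5 hr at 37 C, then exposed to compounds for 24 hr at 37 C. Intracellular ATP was read by CellTiter-Glo luminescence; AC50 came from Hill-equation concentration-response fits.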

[11] = Cell Viability - LYMP2-022 (AID 987); further: nearly all actives have a fitted effect of over 55% in size
Procedure, shortened: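 Luminescent ATP read-out (CellTiter-Glo, 30 min, RT) after 24 hr, 37 C compound exposure of 2500 human lymphoblastoid cells/well in complete medium. Cytotoxicity taken as concentration-dependent ATP loss; AC50 from standard Hill equation.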

[12] = qHTS assay to identify small molecules that stimulate interleukin-8 (IL-8) secretion (AID 651758; active means well fitted activation curve with a large enough effect in the signal ratio; the % refers to the signal ratio)
Procedure, shortened: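 Secreted IL-8 measured homogeneously by TR-FRET (two labelled anti-IL-8 antibodies, 1-3 h at room temperature) after a 16 h, 37 C compound treatment of THP-1 cells at 2000 cells/well.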

[13] = qHTS assay for small molecule antagonists of the retinoid-related orphan receptor gamma (ROR-gamma) signaling pathway - cell viability counter screen (AID 720652; active means well fitted curve in the direction sought with a large enough effect in the repeat runs; an effect the other way counts as inactive or inconclusive;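 further: compound exposure lasted 16 hr before ATP read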)
Procedure, shortened: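 CHO RORE-LUC/TET-ROR line, 1,000 cells/well, 37 C 5% CO2 5 hr; cpd or DMSO + doxycycline induction, 16 hr. CellTiter-Glo, 30 min RT, luminescence = ATP content.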

Measured: Potency
Potency means the concentration at half of the fitted maximal effect.

C=CC(=O)OCC(CO)(COC(=O)C=C)COC(=O)C=C
active: [1] 3.98 µM | [2] 6.31 µM | [3] 3.98 µM | [4] 2.51 µM | [5] 3.98 µM | [6] 5.01 µM

O=Nc1ccc(Nc2ccccc2)cc1
active: [7] 10 µM | [1] 6.31 µM | [2] 10 µM | [3] 7.94 µM | [8] 7.94 µM | [4] 10 µM | [9] 7.94 µM | [10] 5.01 µM | [5] 7.94 µM | [6] 12.6 µM

c1cc(OCC2CO2)cc(OCC2CO2)c1 (configuration not stated)
active: [8] 20 µM | [9] 39.8 µM | [10] 39.8 µM | [11] 31.6 µM | [12] 42.2 µM

C=C1CC[C@H](O)C/C1=C/C=C1\CCC[C@]2(C)[C@@H]([C@H](C)CCCC(C)C)CC[C@@H]12
active: [13] 66.8 µM
